Measured values reported in ChEMBL document CHEMBL5308504, “Tm Shift (DSF) assay results for EUbOPEN Chemogenomics Library” (2023).
Several values for one entry are separate records, joined by “and”; a condition that tells them apart may be missing. Identical values can stand only once.

Assays:
Settings in all cases: Compound concentration 20.0 uM, Protein concentration 2.0 uM, Result type QC Liability
[1] = target: Tyrosine-protein kinase ABL1 (Homo sapiens) (UniProt P00519)
[2] = target: Cyclin-dependent kinase 2 (Homo sapiens) (UniProt P24941)
[3] = target: Casein kinase I isoform delta (Homo sapiens) (UniProt P48730)
Chain of Casein kinase I isoform delta (Homo sapiens) (P48730 whole entry, looked up, canonical isoform): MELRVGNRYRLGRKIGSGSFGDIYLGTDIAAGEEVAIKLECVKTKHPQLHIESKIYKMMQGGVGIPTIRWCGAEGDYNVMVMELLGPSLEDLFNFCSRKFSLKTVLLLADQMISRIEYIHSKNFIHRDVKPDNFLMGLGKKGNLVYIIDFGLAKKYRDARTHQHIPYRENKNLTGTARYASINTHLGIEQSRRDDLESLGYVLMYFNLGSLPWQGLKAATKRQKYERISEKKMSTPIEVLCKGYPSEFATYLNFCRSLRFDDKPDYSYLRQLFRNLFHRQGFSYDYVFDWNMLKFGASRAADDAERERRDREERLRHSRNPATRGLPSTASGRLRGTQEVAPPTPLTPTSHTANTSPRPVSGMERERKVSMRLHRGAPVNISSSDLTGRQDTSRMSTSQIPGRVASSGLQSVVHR

[4] = target: Glycogen synthase kinase-3 beta (Homo sapiens) (UniProt P49841)
Chain of Glycogen synthase kinase-3 beta (Homo sapiens) (P49841 whole entry, looked up): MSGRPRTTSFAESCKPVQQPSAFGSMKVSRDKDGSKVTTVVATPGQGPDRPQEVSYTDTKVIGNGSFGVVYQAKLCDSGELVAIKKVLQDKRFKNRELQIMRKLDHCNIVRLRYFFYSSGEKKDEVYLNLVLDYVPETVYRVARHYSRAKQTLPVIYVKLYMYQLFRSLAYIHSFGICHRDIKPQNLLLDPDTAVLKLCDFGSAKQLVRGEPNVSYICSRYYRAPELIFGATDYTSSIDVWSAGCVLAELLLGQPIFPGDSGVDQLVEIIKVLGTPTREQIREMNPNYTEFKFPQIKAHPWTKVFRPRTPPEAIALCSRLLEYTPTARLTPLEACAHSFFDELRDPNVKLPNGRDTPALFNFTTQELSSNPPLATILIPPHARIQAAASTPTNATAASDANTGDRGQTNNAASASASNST

[5] = target: Mitogen-activated protein kinase 1 (Homo sapiens) (UniProt P28482)
Chain of Mitogen-activated protein kinase 1 (Homo sapiens) (P28482 whole entry): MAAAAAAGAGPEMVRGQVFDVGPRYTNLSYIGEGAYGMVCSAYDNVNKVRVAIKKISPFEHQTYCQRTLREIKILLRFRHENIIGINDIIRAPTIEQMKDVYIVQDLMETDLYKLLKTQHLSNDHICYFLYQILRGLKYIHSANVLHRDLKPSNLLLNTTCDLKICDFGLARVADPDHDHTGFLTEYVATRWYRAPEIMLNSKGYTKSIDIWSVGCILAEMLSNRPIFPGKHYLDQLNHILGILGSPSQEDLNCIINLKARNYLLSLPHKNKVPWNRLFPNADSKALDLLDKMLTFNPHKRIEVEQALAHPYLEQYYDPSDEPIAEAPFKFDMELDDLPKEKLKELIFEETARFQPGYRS

[6] = target: T1, Aurora kinase A (Homo sapiens) (UniProt O14965)
T1 sequence (whole entry): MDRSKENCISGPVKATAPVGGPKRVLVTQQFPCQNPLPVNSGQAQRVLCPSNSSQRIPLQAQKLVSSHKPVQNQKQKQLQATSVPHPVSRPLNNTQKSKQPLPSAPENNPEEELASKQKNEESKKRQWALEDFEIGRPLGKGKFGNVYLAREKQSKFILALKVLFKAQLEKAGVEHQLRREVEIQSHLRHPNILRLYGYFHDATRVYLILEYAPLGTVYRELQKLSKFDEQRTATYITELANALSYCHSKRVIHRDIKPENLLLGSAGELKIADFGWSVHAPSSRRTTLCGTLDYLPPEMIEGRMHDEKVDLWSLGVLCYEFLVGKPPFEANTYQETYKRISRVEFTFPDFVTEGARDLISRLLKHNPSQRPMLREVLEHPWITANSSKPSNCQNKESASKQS

Chain of Tyrosine-protein kinase ABL1 (Homo sapiens) (P00519 whole entry): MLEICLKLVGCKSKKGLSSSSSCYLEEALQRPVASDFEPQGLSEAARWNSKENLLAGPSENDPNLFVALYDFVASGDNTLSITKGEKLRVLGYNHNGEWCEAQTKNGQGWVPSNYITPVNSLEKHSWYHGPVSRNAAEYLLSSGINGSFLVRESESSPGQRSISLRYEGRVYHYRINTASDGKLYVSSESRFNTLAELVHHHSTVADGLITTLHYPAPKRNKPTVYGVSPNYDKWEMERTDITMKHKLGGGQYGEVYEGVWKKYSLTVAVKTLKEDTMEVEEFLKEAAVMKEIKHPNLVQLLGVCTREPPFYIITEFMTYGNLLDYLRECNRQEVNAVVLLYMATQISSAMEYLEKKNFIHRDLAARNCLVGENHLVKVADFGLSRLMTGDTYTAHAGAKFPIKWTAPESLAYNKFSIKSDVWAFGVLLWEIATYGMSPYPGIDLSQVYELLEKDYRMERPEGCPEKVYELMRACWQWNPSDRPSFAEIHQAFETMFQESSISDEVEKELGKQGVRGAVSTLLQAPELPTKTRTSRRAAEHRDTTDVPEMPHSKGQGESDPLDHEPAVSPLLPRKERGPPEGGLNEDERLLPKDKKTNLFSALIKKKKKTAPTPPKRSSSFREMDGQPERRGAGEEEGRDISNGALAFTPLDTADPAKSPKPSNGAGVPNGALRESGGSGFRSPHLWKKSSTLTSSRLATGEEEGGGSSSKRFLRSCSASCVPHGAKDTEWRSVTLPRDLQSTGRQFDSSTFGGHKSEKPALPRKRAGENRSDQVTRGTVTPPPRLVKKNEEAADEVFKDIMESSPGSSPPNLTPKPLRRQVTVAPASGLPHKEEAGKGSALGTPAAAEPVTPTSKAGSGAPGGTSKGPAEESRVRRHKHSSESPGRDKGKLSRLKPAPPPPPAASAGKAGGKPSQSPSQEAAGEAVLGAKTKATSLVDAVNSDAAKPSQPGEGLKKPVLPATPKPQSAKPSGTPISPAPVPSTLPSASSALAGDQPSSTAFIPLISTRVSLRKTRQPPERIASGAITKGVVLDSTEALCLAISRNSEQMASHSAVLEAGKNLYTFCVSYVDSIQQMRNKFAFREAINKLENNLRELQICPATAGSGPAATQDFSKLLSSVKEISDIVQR

Compound	ΔTm [1]	ΔTm [2]	ΔTm [3]	ΔTm [4]	ΔTm [5]	ΔTm [6]
Cn1nc(-c2ccc(C(N)=O)cc2)c2ccccc2c1=O	0.66 °C	0.13 °C	0.57 °C	-0.19 °C	0.56 °C	0.43 °C
CS(=O)(=O)NCC[C@H](NC(=O)c1cncc2c1cnn2-c1ccc(F)cc1)c1ccnc(S(C)(=O)=O)c1	-0.12 °C	-0.17 °C	0.57 °C	-1.34 °C	0.26 °C	0.06 °C
CCCS(=O)(=O)Nc1ccc(F)c(Nc2ncnc3cnc(-n4cnc(C)c4)nc23)c1F	1.19 °C	1.1 °C	0.17 °C	0.89 °C	0.39 °C	-0.24 °C
C[C@@H]1Cc2c([nH]c3ccccc23)[C@@H](c2c(F)cc(/C=C/C(=O)O)cc2F)N1CC(C)(C)F	-0.24 °C	-0.07 °C	0.64 °C	0 °C	0.55 °C	-0.16 °C
CC(C)N1CCN(Cc2cnc(-c3cc(-c4cccc5[nH]ccc45)cc4[nH]ncc34)o2)CC1	2.44 °C	0.6 °C	1.32 °C	3.63 °C	0.24 °C	4.96 °C
C[S+](C)[O-]	0 °C (2×) and 0.21 °C	0 °C (2×) and 0.78 °C	0 °C (2×) and 0.01 °C	0 °C (2×) and -0.51 °C	0 °C (2×) and 0.53 °C	0 °C (2×) and 0.05 °C
O=C(O)CCCCN(CCc1ccccc1OCc1ccc(CCc2ccccc2)cc1)Cc1ccc(C(=O)O)cc1	-0.26 °C	0.13 °C	-0.05 °C	-0.16 °C	-0.08 °C	-0.23 °C
CC#CCC(C)[C@H](O)/C=C/[C@@H]1[C@H]2C/C(=C/CCCC(=O)O)C[C@H]2C[C@H]1O (stereo partly drawn)	-0.29 °C	0.41 °C	0.31 °C	-0.77 °C	0.12 °C	-0.07 °C
CCOC(=O)C1Cc2ccccc2CN1C(=O)c1ccc(SC)s1 (stereo not drawn)	0.02 °C	0.34 °C	0.34 °C	-1.03 °C	0 °C	-1.2 °C
CC(C)(O)c1coc(S(=O)(=O)NC(=O)Nc2c3c(cc4c2CCC4)CCC3)c1	0.65 °C	1.24 °C	0.37 °C	0.29 °C	0.43 °C	0.25 °C
C=CC1C[C@]1(NC(=O)[C@@H]1C[C@@H](Oc2cc(-c3csc(NC(=O)C(C)C)n3)nc3c(Br)c(OC)ccc23)CN1C(=O)[C@@H](NC(=O)OC1CCCC1)C(C)(C)C)C(=O)O (stereo partly drawn)	0.33 °C	0.56 °C	0 °C	-2.17 °C	-1.13 °C	0.81 °C
CC(C)S(=O)(=O)c1ccccc1Nc1nc(N[C@@H]2CCCN(CCCCCCCNC(=O)COc3cccc4c3C(=O)N(C3CCC(=O)N(C)C3=O)C4=O)C2)ncc1Cl (stereo partly drawn)	1.22 °C	1.08 °C	1.07 °C	8.52 °C	0.83 °C	7.69 °C
CC(C)C(=O)N[C@@H]1CCN(C(=O)Nc2nc3c(s2)-c2nc(-c4ccccc4Cl)ncc2CC3)C1	2.72 °C	0.75 °C	2.85 °C	0.38 °C	0.99 °C	2.98 °C
COc1cc(C(=O)NCCOCCOCCOCC(=O)N[C@H](C(=O)N2C[C@H](O)C[C@H]2C(=O)NCc2ccc(-c3scnc3C)cc2)C(C)(C)C)ccc1Nc1ncc(C(F)(F)F)c(Oc2cccc3c2C(=O)CC3)n1	-0.62 °C	-0.81 °C	0.41 °C	0 °C	-8.23 °C	1.75 °C
CN(C)CCC[C@@]1(c2ccc(F)cc2)OCc2cc(C#N)ccc21	0.61 °C	0.64 °C	-0.32 °C	-0.03 °C	0.7 °C	-0.23 °C
CC1(C)CCN(C(=O)C2CN(c3c4c(nc5ccnn35)CCNCC4)C2)C1	-0.37 °C	0.71 °C	0.26 °C	-0.71 °C	0.08 °C	-0.02 °C
CCCCC[C@@](C)(O)/C=C/[C@H]1C(=O)CC(O)C1C/C=C\CCCC(=O)O (stereo partly drawn)	-0.65 °C	0.16 °C	-0.52 °C	0.15 °C	-0.04 °C	-0.74 °C
O=C(N[C@H]1CCC[C@H](CO)C1)C1CCN(c2nc3cc(Cl)c(-c4ccc(Cl)cc4)cc3o2)CC1	1.38 °C	-3.19 °C	-6.76 °C	1.1 °C	-10.4 °C	-2.13 °C
